Data as given in PubChem BioAssay AID2289 (National Center for Advancing Translational Sciences (NCATS), 2010).
In all, about 340,000 compounds went through this assay and about 3,300 (0.97%) were called active. Another 9% or so got no clear call; they are omitted. Calls come from the whole dose curve; as a rule, active = well fitted inhibition curve with a large enough effect; inconclusive = small, poorly fitted or top-dose-only effect, or effect the other way; inactive = flat fitted curve, though single readings scatter. This is one part of the list.

experiment: qHTS Assay for Modulators of miRNAs and/or Inhibitors of miR-21; conditions: HeLa miR-21-FLuc reporter, luciferase luminescence, 48 h; actives lower the signal; note: nearly all actives have a fitted effect of over 55% in size
Outline: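 Compounds were titrated across several concentrations (up to approximately 40 uM) and incubated 48 hours with HeLa miR-21-FLuc reporter cells (miR-21 target sequence downstream of FLuc, endogenous miR-21). Readout was firefly luciferase luminescence after lytic detection reagent.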
Potency is the fitted concentration of half-maximal effect.

Potency, active:
COc1ccc2oc(=O)c(C(=O)N3CCN(c4ccccc4C)CC3)cc2c1 2.07 µM, O=[N+]([O-])c1ccccc1Nc1nc(-c2cccnc2)cs1 18.5 µM, O=C1NCC2=C1C(c1ccccc1)Nc1ccccc1N2 (centres undefined) 14.7 µM, Oc1ccc(-c2csc(Nc3ncccn3)n2)cc1O 5.85 µM, O=C(NCc1cccnc1)c1cc(-c2ccccc2)on1 18.5 µM, O=C(CCCOc1ccc(Cl)cc1Cl)Nc1ccccn1 11.7 µM, Cn1nnc2cc(C(=O)Nc3ccc4ccccc4c3)ccc21 0.585 µM, O=C(NC1=NCCS1)c1ccc(C(F)(F)F)cc1 6.56 µM, Cc1ccc(NC(=O)c2ncn(-c3ccccc3)n2)cc1Cl 3.29 µM, Cc1ccc(Nc2nc(-c3ccncc3)cs2)cc1 0.656 µM, Cc1ccccc1Nc1nnc(SCC(=O)NC(=O)Nc2ccc3c(c2)OCCO3)s1 10.4 µM, CC1=NN(C(N)=S)C(=O)C1N=Nc1cccc(Cl)c1 (centres undefined) 7.36 µM, O=C(CSc1nc(-c2ccc(F)cc2)cs1)N1CCOCC1 6.56 µM, Cc1ccc(NC(=O)NC(=O)N(C2CCCCC2)S(=O)(=O)c2ccccc2)cc1 16.5 µM, BrCCOCCOc1ccc2ccccc2c1 18.5 µM, Nc1nc2c(-c3ccc(Br)cc3)nnn2c2ccccc12 0.261 µM, Cc1c(-c2nc(-c3ccc(C(F)(F)F)cc3)no2)n(C)oc1=O 0.293 µM, CCOC(=O)CSc1nc2cc3c(cc2cc1C#N)OCO3 1.04 µM, O=C(Nc1nc(-c2cccs2)cs1)C1=COCCO1 2.33 µM, CN(C)c1ccc(-c2nnc(-c3cccnc3)o2)cc1 1.31 µM, O=C(Nc1ccc2oc(-c3ccccc3)nc2c1)c1ccccc1F 1.31 µM, N/C(=N\C(=S)Nc1ccccc1)c1ccccc1 0.927 µM, O=C(O)c1ccc(N/N=C/c2ccc(-c3cccc(Cl)c3)o2)cc1 0.927 µM, O=C(COc1ccccc1Br)Nc1ccc2c(c1)OCCCO2 0.927 µM, COc1cc(/C=C2/C(=O)ON=C2C)ccc1OCc1cccc(F)c1 10.4 µM, Fc1ccc(/C=N/Nc2ccccn2)cc1 8.26 µM, Brc1ccc(-c2csc(NC3=NCCCCC3)n2)cc1 10.4 µM, CCC(C)c1ccc(OCc2ccc(C(=O)OC)o2)cc1 (centres undefined) 4.65 µM, CCC(C)c1ccc(OCc2ccc(C(=O)O)o2)cc1 (centres undefined) 0.233 µM, c1ccc(Nc2nc(-c3cccs3)cs2)nc1 0.293 µM, Cc1cccc(Nc2nc(-c3ccc(O)c(O)c3)cs2)n1 8.26 µM, C=CCSc1ncc(C(=O)OCC)c(N)n1 16.5 µM, CCSc1nnc(NC(=O)COc2ccccc2[N+](=O)[O-])s1 3.69 µM, O=C(NCc1ccco1)c1cc(-c2cccs2)on1 5.85 µM, CCOC(=O)c1cccnc1SCc1cc(=O)n2ccccc2n1 13.1 µM, N#C/C(=C\c1c[nH]c2ccccc12)c1nnc2n1CCCCC2 18.5 µM, CCOC(=O)c1cnc(SCc2ccc(C)cc2)nc1N 7.94 µM, CNC(C)C#Cc1ccc2c(=O)c3c(OC)cccc3oc2c1 (centres undefined) 3.69 µM, O=C(Nc1ccc2oc(-c3ccc4ccccc4c3)nc2c1)c1cccs1 1.04 µM, CCOc1cc(/C=N/O)ccc1OCc1ccccc1F 16.5 µM, CCCCC(=O)Nc1ccc2c(c1)oc1ccccc12 2.33 µM, CCSc1nnc(NC(=O)c2ccccc2)s1 1.31 µM, CCOc1ccc(C2=NNC(c3cccs3)=Nc3ccc(OC)cc32)cc1OCC 18.5 µM, C=CCn1c(SCC(N)=O)nc2scc(-c3ccc(C)o3)c2c1=O 5.85 µM, COc1ccc(N/C=C\C(=O)c2ccc3c(c2)OCO3)cc1OC 14.7 µM, O=C(NNC(=S)Nc1ccccc1Cl)c1ccccc1Br 0.927 µM, C/C(=N/NC(=O)c1cccs1)c1cccs1 2.93 µM, Cc1cccc(Nc2nc3c(s2)CCCC3)c1 2.07 µM, O=C(Nc1ccccc1Br)c1cc(=O)c2ccccc2o1 2.07 µM, COc1ccc(N=Nc2ccc3ccccc3c2)c(O)c1 0.233 µM, O=C(CSc1ccc(-c2ccccc2)nn1)c1cccs1 7.36 µM, CCOC(=O)c1cn2nc(Oc3ccccc3)ccc2n1 5.85 µM, CC(=O)NCCC(=O)Nc1nc2ccc(Oc3ccccc3)cc2s1 1.65 µM, Cc1ccc(Nc2nc(-c3ccc(O)c(O)c3)cs2)nc1 8.26 µM, O=C(CSc1ccccc1)Nc1ccc2c(c1)OCO2 13.1 µM, O=C(/C=C\Nc1ccc2c(c1)OCO2)c1ccc2c(c1)OCO2 5.85 µM, CC1=C(c2ccc(C)cc2)[N+](=O)C(C)(C)N1[O-] 3.69 µM, COc1ccccc1NC(=O)c1cc2ccccc2o1 2.93 µM, O=C(CSc1nc2ccccc2o1)c1cc2ccccc2oc1=O 14.7 µM, CC(=O)NCCC1CCCCN1C(=O)c1cc(COc2cc(C)ccc2C)on1 (centres undefined) 7.36 µM, CN(C)CCCNC(=O)c1ccc(/C=N/O)nc1 1.85 µM, CCCC(=O)Nc1ccc2c(c1)Cc1ccccc1-2 1.85 µM, Cc1cc(N)n2ncc(-c3cccc(Br)c3)c2n1 3.29 µM, COc1cccc(/C(C)=N/Nc2ncc(Cl)cc2Cl)c1 16.5 µM, CCc1cccc2c(C(=O)COC(=O)c3ccccc3)c[nH]c12 16.5 µM, O=C(Nc1ccc2c(c1)OCO2)N1CCCc2ccccc21 13.1 µM, O=C(NCCc1c[nH]c2ccccc12)c1ccc(F)cc1F 9.27 µM, c1ccc(-c2csc(Nc3ncccn3)n2)cc1 0.208 µM, CCOC(=O)c1cnc2c(-c3ccccc3)cnn2c1C 0.927 µM, O=C(NCCc1c[nH]c2ccccc12)c1ccc(Cl)cc1 7.36 µM, CCOC(=O)Cc1c(C)nc2c(-c3ccccc3)cnn2c1C 16.5 µM, O=C1C=C(N2CCCCCC2)C(=O)N1c1ccc(Cl)cc1 5.21 µM, Cc1ccccc1OCCNC(=O)c1ccc2ccccc2n1 5.21 µM, CCN(CC)CCN(C(=O)c1ccc2ncsc2c1)c1nc2cc3c(cc2s1)OCO3 1.04 µM, CN1CCN(C(=O)c2cccc(COc3cc(Cl)ccc3Cl)c2)CC1 16.5 µM, CCC(C)(C)C1CCc2[nH]nc(C(=O)N/N=C(\C)c3ccco3)c2C1 (centres undefined) 2.61 µM, O=C(Nc1cccc(O)c1)c1c(O)c2ccccc2[nH]c1=O 1.47 µM, COC(=O)c1ccc(N2CCC(C)CC2)c(N)c1 4.14 µM, Cc1nnc(SCc2nc(N)nc(Nc3ccccc3)n2)s1 11.7 µM, COc1cccc(-n2cnc3sc(C)c(C)c3c2=O)c1 11.7 µM, Cc1ccc(Cl)c(OCC(=O)N2CCc3ccccc3C2)c1 14.7 µM, COc1ccc(CCc2nnc(CCC(=O)NCc3cc(C(C)C)no3)o2)cc1 14.7 µM, COc1cc2c(cc1NC(=O)c1ccccc1F)CCCC2 7.36 µM, Cc1cc(-c2ccc(Br)cc2)n[nH]1 13.1 µM, Cc1ccc2cc(CCNC(=O)c3cccs3)c(=O)[nH]c2c1 4.14 µM, CC(C)(C)NC(=O)NC(=O)COc1ccc(Br)cc1Br 0.585 µM, Fc1ccccc1NC(=S)N/N=C/c1ccccc1Br 4.65 µM, O=C(OCc1nc2ccccc2s1)c1ccco1 7.36 µM, O=[N+]([O-])c1cccc(-c2ccc(SCc3ccccn3)nn2)c1 6.56 µM, Cc1ccc(Nc2cc(C)nc(-c3ccccc3)n2)cc1 7.36 µM, Cn1c(=O)n(C)c2cc(NS(=O)(=O)c3ccc(F)cc3)c(NCc3ccccc3)cc21 9.27 µM, Clc1ccc(OCCSc2ncccn2)cc1 3.69 µM, CC(=O)c1sc(N/N=C\c2ccc(C)cc2)nc1C 3.29 µM, Cc1ccc2nc3c(cc(S(=O)(=O)c4ccccc4)c(=N)n3Cc3ccco3)c(=O)n2c1 5.85 µM, Cc1cc2ncc(-c3ccccc3)nc2cc1C 0.656 µM, O=C(Nc1ccc(Cl)cn1)c1ccc2c(Cl)c3c(nc2c1)CCC3 0.185 µM, Cc1ccc2nc(-c3ccc(SCC(=O)Nc4nc(C)cs4)nc3)[nH]c2c1 1.47 µM, O=c1sc2ccccc2n1CCCOc1ccccc1 4.14 µM, CCCCn1cnc2sc(-c3ccccc3)cc2c1=O 1.31 µM, COc1ccccc1NC(=O)Nc1nnc(C(C)C)s1 14.7 µM, CCOC(=O)C1=NN(c2ccc(Cl)cc2)C(=O)C1 6.56 µM, CC(/C=C/c1ccc(OCc2ccccc2)cc1)=N\O 2.07 µM, O=[N+]([O-])c1ccccc1OCCCn1cnc2ccccc21 2.93 µM, CCSc1nc(N)nc(-c2cccs2)c1C#N 16.5 µM
